# Unmarked numbers belong to inactive results. Calls of active or inactive are those of the source. Calls follow the shape of the dose curve; as a rule, active = well fitted curve in the direction sought with a large enough effect in the repeat runs; inconclusive = weak or mixed curves; inactive = flat fitted curve, though single readings scatter.
# Assay: qHTS assay to test for compound auto fluorescence at 535 nm (green) in HEK293 cells (AID 720680)
# Conditions: green autofluorescence 485/535 nm; series mostly up to 46 µM; fluorescence, % of fluorescein: at the top concentration
# % is scaled to controls: 0 for no effect and ±100 for the full control effect.
Compound,"fluorescence, % of fluorescein",Potency
CC[C@@H](C(=O)[C@@H](C)[C@@H](O)[C@H](C)[C@@H]1O[C@@H]([C@@H](CC)C(=O)O)CC[C@@H]1C)[C@H]1O[C@]2(C=C[C@@H](O)[C@]3(CC[C@@](C)([C@H]4CC[C@](O)(CC)[C@H](C)O4)O3)O2)[C@H](C)C[C@@H]1C,0.159%,–
C=C1CC[C@H](O)CC1=C/C=C1\CCC[C@]2(C)[C@@H]([C@H](C)CCCC(C)(C)O)CC[C@@H]12,0.189%,–
O=C(COc1ccc(Cl)cc1)OCCNC12CC3CC(CC(C3)C1)C2,-0.0282%,–
CCOC(=O)Oc1c(OC)cc(C(=O)O[C@@H]2C[C@@H]3CN4CCc5c([nH]c6cc(OC)ccc56)[C@H]4C[C@@H]3[C@H](C(=O)OC)[C@H]2OC)cc1OC,0.155% [at 18.6 µM],–
Nc1nc2[nH]cc(CCc3ccc(C(=O)N[C@@H](CCC(=O)O)C(=O)O)cc3)c2c(=O)[nH]1,-0.0432%,–
CC(CC(c1ccccc1)c1ccccc1)NC(C)(C)C (stereo not drawn),0.0759%,–
NC[C@@H]1O[C@H](O[C@H]2[C@@H](O)[C@H](O[C@@H]3[C@@H](O)[C@H](N)C[C@H](N)[C@H]3O[C@H]3O[C@H](CN)[C@@H](O)[C@H](O)[C@H]3N)O[C@@H]2CO)[C@H](N)[C@@H](O)[C@@H]1O,-0.115%,–
OC1OC[C@@H](O)[C@H](O)[C@@H]1O (stereo partly drawn),0.0288%,–
CCN(CC)c1ccc(C(=C2C=CC(=[N+](CC)CC)C=C2)c2ccccc2)cc1,-0.0246%,–
CC(CCc1ccc(O)cc1)NCC(O)c1ccc(O)cc1 (stereo not drawn),-0.0235%,–
CC(=O)Nc1c(I)c(C(=O)O)c(I)c(N(C)C(C)=O)c1I,-0.0315%,–
C[C@]12C=CC(=O)N[C@@H]1CC[C@@H]1[C@@H]2CC[C@]2(C)[C@@H](C(=O)Nc3cc(C(F)(F)F)ccc3C(F)(F)F)CC[C@@H]12,-0.0057%,–
CCC(Oc1ccccc1)C(=O)N[C@@H]1C(=O)N2[C@@H]1SC(C)(C)[C@@H]2C(=O)O (stereo partly drawn),-0.0555%,–
COc1c(O[C@@H]2O[C@H](CO)[C@@H](O)[C@H](O)[C@H]2O)cc2c(c1OC)-c1ccc(SC)c(=O)cc1[C@@H](NC(C)=O)CC2,-0.135% [at 18.6 µM],–
CC[C@@H]1/C=C(\C)C[C@H](C)C[C@H](OC)[C@H]2O[C@@](O)(C(=O)C(=O)N3CCCC[C@H]3C(=O)O[C@H](/C(C)=C/[C@@H]3CC[C@@H](Cl)[C@H](OC)C3)[C@H](C)[C@@H](O)CC1=O)[C@H](C)C[C@@H]2OC,-0.123%,–
C[C@H](O)[C@H](O)[C@H]1CNc2nc(N)[nH]c(=O)c2N1,0.376%,–
COc1ccc(C[C@H](N)C(=O)N[C@H]2[C@@H](O)[C@H](n3cnc4c(N(C)C)ncnc43)O[C@@H]2CO)cc1,0.0014%,–

Compound,"fluorescence, % of fluorescein",Potency
O=C(NNCNNC(=O)c1ccncc1)c1ccncc1,-0.009%,–
CC(O)[C@H]1CC[C@H]2[C@@H]3CC[C@@H]4C[C@@H](O)CC[C@]4(C)[C@H]3CC[C@]12C (stereo partly drawn),-0.0569%,–
CCCCc1cc2c(=O)c(C(=O)OC)c[nH]c2cc1OCc1ccccc1,-0.042%,–
C=C[C@]1(C)C[C@@H](OC(=O)CSCCN(CC)CC)[C@]2(C)[C@H](C)CC[C@]3(CCC(=O)[C@H]32)[C@@H](C)[C@@H]1O,-0.0364%,–
CCCCCCCCCCCCCCCCCC(=O)OCC(C)O (stereo not drawn),-0.35%,–
CCCCC[C@H](O)/C=C/[C@@H]1[C@H]2C/C(=C/CCCC(=O)O)O[C@H]2C[C@H]1O,0.0208%,–
CCOC(=O)[C@@H](N)CS,-0.0089%,–
CC1(C)S[C@@H]2[C@H](NC(=O)C(N)c3ccccc3)C(=O)N2[C@H]1C(=O)OC1OC(=O)c2ccccc21 (stereo partly drawn),0.006% [at 18.6 µM],–
CN1CCc2c(c3ccccc3n2Cc2ccccc2)C1,0.0098% [at 18.6 µM],–
CN(C)CCOc1ccccc1Cc1ccccc1 (tested in a mixture with another compound),0.0155%,–
CCOC(=O)c1c[nH]c2cc(OCC(C)C)c(OCC(C)C)cc2c1=O,0.068%,–
CN(CCO)CC(O)Cn1cnc2c1c(=O)n(C)c(=O)n2C (stereo not drawn) (tested in a mixture with another compound),-0.226%,–
FCOC(C(F)(F)F)C(F)(F)F,0.106%,–
CCN(CC)CCOc1ccc2nc(N(C)C)sc2c1,-0.183%,–
COc1cc(-c2ccc(-[n+]3nc(-c4ccccc4)nn3-c3ccc([N+](=O)[O-])cc3)c(OC)c2)ccc1-[n+]1nc(-c2ccccc2)nn1-c1ccc([N+](=O)[O-])cc1,0.0171%,–
COC(=O)[C@H]1[C@H]2C[C@@H]3c4[nH]c5ccccc5c4CCN3C[C@H]2C[C@@H](OC(=O)c2cc(OC)c(OC)c(OC)c2)[C@@H]1OC,–,inactive
